Potency data for 12 molecules are collected here from PubChem BioAssay (NCATS).

Inconclusive results are not listed. Activity calls are given as the source filed them. The call rests on the fitted dose curve; in most records, active means well fitted cell-killing curve with a large enough effect; inconclusive means small, poorly fitted or top-dose-only effect, or effect the other way; inactive means no such curve, though single readings can be large or run the other way.
Potency means the concentration at half of the fitted maximal effect.

The assay can be described thus: Quantitative High-Throughput drug screen in 47 multiple myeloma cell lines against the NCATS MIPE library collection: UTMC2_PLB cell viability assay (AID 1919868). Further: nearly all actives have a fitted effect of over 55% in size. The following applies: CellTiter-Glo ATP luminescence, 48 h; viability (% of DMSO control): at 45.8 µM (top of the series) unless noted. The gist of the method:
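qHTS format: cells plated (500/well), pin-dosed with MIPE 4.0 compounds, kept 48 h at 37 °C. Readout was CellTiter-Glo luminescence, median RLU.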
For orientation: ATP-based viability assays read luminescence as a measure of living cells.
Regarding `CC=C1NC(=O)[C@H]2CSSCCC=C[C@H](CC(=O)N[C@H](C(C)C)C(=O)N2)OC(=O)[C@H](C(C)C)NC1=O`, the Potency is 33.2 nM (active).

On to `COCCn1c2c([n+](Cc3cnccn3)c1C)C(=O)c1ccccc1C2=O`, for which the Potency was 41.8 nM (active).

Consider `CCC[C@H](NC(=O)C(C#N)=Cc1cccc(Br)n1)c1ccccc1`, for which the Potency is 2090 nM (active).

Regarding `CC(NCc1ccc2c(c1)nc(NC(=O)c1ccc(-c3cn[nH]c3)s1)n2CC(C)(C)O)C(C)(C)C` (configuration not stated), the Potency was 105 nM (active).

`CNC(=O)c1c(F)cccc1Nc1nc(Nc2cc3c(cc2OC)CCN3C(=O)CN(C)C)nc2[nH]ccc12`: the Potency is 93.5 nM (active).

Consider `CC(C)CC(=O)Nc1n[nH]c2c1CN(C(=O)C1CCN(C)CC1)C2(C)C`, for which the Potency is 2350 nM (active).

Consider `COc1cc(=C2C=c3ccccc3=N2)[nH]c1=Cc1[nH]c(C)cc1C`, for which the Potency was 2090 nM (active).

With `CCOC(=O)C1=C(C)NC2=C(C(=O)CC(C)(C)C2)C1c1ccc(-c2ccccc2)cc1` (configuration not stated), the Potency was 18700 nM (active).

`Nc1cc(C(F)(F)F)c(-c2cc(N3CCOCC3)nc(N3CCOCC3)n2)cn1`: the Potency was 264 nM (active).

In the case of `C[C@@]12O[C@@H](C[C@]1(O)CO)n1c3ccccc3c3c4c(c5c6ccccc6n2c5c31)CNC4=O`, the Potency was 118 nM (active).

With `CNC(=O)c1cc(Oc2ccc(NC(=O)Nc3cc(C(C)(C)C)nn3-c3ccc4ncccc4c3)c(F)c2)ccn1`, the Potency was 4180 nM (active).

`O=C(CCCCCCC(=O)Nc1ccc([C@H]2O[C@@H](CSc3nc(-c4ccccc4)c(-c4ccccc4)o3)C[C@@H](c3ccc(CO)cc3)O2)cc1)NO`: the Potency is 8330 nM (active).
